Only some compounds are listed: those with a hit (about 7.7% of all), similar ones and a draw of the others.
RE007 growth inh = qHTS Assay for Inhibitors of the HIV-1 protein Vpr | hit rate 0.21% among 360,000 | Potency, µM (doses to about 92.2 µM), without a hit: at the top dose activity change, negative = less growth, actives largely listed as inhibitors | AID 651644, 2012 | S. pombe RE007 Vpr strain, BacTiter-Glo ATP luminescence, 24 h; active means well fitted falling curve with a large enough effect; inconclusive means small, poorly fitted or top-dose-only effect; inactive means no such curve, though single readings can be large or run the other way; further: potency means the concentration at half of the fitted maximal effect; nearly all actives have a fitted effect of over 50% in size
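Fission yeast RE007 carrying one integrated HIV-1 vpr copy, seeded at OD 0.01 in PMG+AL medium with 23 nL pinned compound. Grown 24 h at 30 degrees; viability read by BacTiter-Glo luminescence after 5 min.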
FMDV inh = High Throughput Screening for Foot and Mouth Disease Virus Antivirals. FMDV antiviral cell-based qHTS. Potency, µM (highest dose often 57.9 µM), inactives show top-dose activity change, negative = inhibition, hits mostly inhibitors. hit rate 1.2% among 410,000; calls by dose curve; tested in HEK293T cells; further: read-out not given here; potency means the concentration at half of the fitted maximal effect; nearly all actives have a fitted effect of over 45% in size
TbPYK inhibitor = qHTS of Trypanosoma Brucei Inhibitors; hit rate 0.12% among 410,000; TbPYK enzyme, Kinase-Glo Plus ATP luminescence, 45 min; AID 624173, 2012; Potency, µM (series often up to 76.8 µM), for inactives: at the top dose activity, negative = inhibition, most hits filed as inhibitors; further: potency means the concentration at half of the fitted maximal effect; nearly all actives have a fitted effect of over 50% in size
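Luminescence from Kinase-Glo Plus, added after a 45-minute room-temperature reaction, served as the end-point read-out. The enzyme and substrate were preincubated with compound before ADP (130 uM final) initiated turnover. Concentration-effect curves came from normalized qHTS data.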
HCMV inh = qHTS Assay for inhibitors of the human cytomegalovirus (HCMV); HFF cells, HCMV-luciferase reporter, 72 h; stronger effect = lower value; activity change, negative = inhibition, % at 57.5 µM; hit rate 4.5% among 410,000; in the data active means activity change below about -60%; inconclusive means no clear call, values can overlap the other calls; inactive means above about -39%
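Cell-based, HFFs, 1000 cells/well, 16 h 37C; cpds in DMSO + HCMV-luc, MOI 1 PFU/cell; 72 h 37C; OneGlo luminescence after 5 min RT; norm. to buffer vs Salinomycin 10uM.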
Sm TGR block = qHTS Assay for the Inhibitors of Schistosoma Mansoni Peroxiredoxins. Schistosoma mansoni thioredoxin glutathione reductase (TGR), Q962Y6. purified TGR, DTNB reduction, TNB absorbance 405 nm. Potency, µM (highest dose often 114 µM), for inactives: at the top dose activity change, negative = inhibition, actives largely listed as inhibitors. hit rate 3% among 360,000; further: potency means the concentration at half of the fitted maximal effect; nearly all actives have a fitted effect of over 60% in size
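Kinetic colorimetric format: TGR-catalysed, NADPH-driven DTNB reduction monitored via TNB absorbance. Enzyme dispensed at 20 nM; compound exposure 15 min at room temperature before reaction start.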
FBPA Giardia inh = qHTS Assay for Inhibitors of Fructose-1,6-bisphosphate Aldolase from Giardia Lamblia; purified Giardia FBPA; hit rate 0.71% among 290,000; Potency, µM (highest dose often 59.6 µM), for inactives: top-dose activity, negative = inhibition, actives largely listed as inhibitors; A8B2U2; further: potency means the concentration at half of the fitted maximal effect; nearly all actives have a fitted effect of over 55% in size
Target sequence (A8B2U2 whole entry, looked up): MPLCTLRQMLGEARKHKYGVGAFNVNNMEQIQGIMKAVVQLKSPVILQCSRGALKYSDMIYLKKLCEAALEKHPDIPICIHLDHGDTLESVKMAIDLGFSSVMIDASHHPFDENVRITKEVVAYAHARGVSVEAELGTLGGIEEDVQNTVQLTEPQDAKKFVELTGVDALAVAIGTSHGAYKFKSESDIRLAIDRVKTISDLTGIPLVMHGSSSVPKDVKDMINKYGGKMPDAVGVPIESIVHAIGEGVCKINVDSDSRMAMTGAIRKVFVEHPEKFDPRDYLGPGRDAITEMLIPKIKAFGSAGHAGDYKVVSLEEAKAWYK
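Giardia FBPA (40 nM reagent) was preincubated 10 min at RT with compound (up to 57.5 uM final), then substrate plus GAPDH/TPI/NAD/arsenate coupling system with diaphorase/resazurin was added; resorufin fluorescence (525/598 nm) was read after 20 min.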
* = called active by the depositor. Unless noted, the call rests on the fitted dose curve; in most records, active means well fitted curve in the direction sought with a large enough effect; inconclusive means small, poorly fitted or top-dose-only effect, or another doubt; inactive means no such curve, though single readings can be large; an effect the other way counts as inactive or inconclusive. On the % scale 0 is the no-effect control and ±100 the full control effect.

For O=C(O)c1ccc(C=C(c2nc3ccccc3s2)c2nc3ccccc3s2)cc1 the results were RE007 growth inh inconclusive, FMDV inh inconclusive, TbPYK inhibitor 2.1%, HCMV inh 125.4, Sm TGR block -18.8% and FBPA Giardia inh inconclusive.
For CN(C)CCCNc1cc(C(C)(C)C)nc2c(-c3ccc(Cl)cc3)cnn12 the results were RE007 growth inh 10.8%, FMDV inh 0.9%, TbPYK inhibitor 1.0%, HCMV inh -102.6*, Sm TGR block 19.8% and FBPA Giardia inh 0.1%.
`Cc1sc2ncnc(N3CCN(CCOc4ccc(Cl)cc4)CC3)c2c1C` gave RE007 growth inh -5.9%, FMDV inh inconclusive, TbPYK inhibitor -1.6%, HCMV inh -93.2*, Sm TGR block -4.9% and FBPA Giardia inh 5.1%.
`C=C1C(=O)[C@]23C[C@H]1CCC2[C@@]1(C)C(C[C@@H]3O)[C@](C)(C(=O)OC)CC[C@@H]1OC(C)=O` (stereo partly specified) gave RE007 growth inh inconclusive, FMDV inh 8.91µM*, TbPYK inhibitor -12.6% and HCMV inh -101.5*.
Cc1cc(NC(=O)CCN2C(=O)C3C4C=CC(C4)C3C2=O)ccc1Br (stereo unspecified) was read as RE007 growth inh -7.2%, FMDV inh 13.8%, TbPYK inhibitor 3.1%, HCMV inh -68.3*, Sm TGR block 6.9% and FBPA Giardia inh 6.6%.
For COc1ccccc1CNC(=O)CC(c1ccc(F)cc1)N1Cc2ccccc2C1=O (stereo unspecified) the results were FMDV inh 20.3%, TbPYK inhibitor -0.7%, HCMV inh -73.3* and Sm TGR block 7.9%.
OCCC(N1CCOCC1)C(O)(c1ccccc1)c1ccccc1 (stereo unspecified) was read as HCMV inh 22.8.
For Cc1[nH]n(-c2ccccc2)c(=O)c1C(c1ccccc1[N+](=O)[O-])C(C#N)C#N (stereo unspecified) the results were RE007 growth inh -10.8%, FMDV inh inconclusive, TbPYK inhibitor -5.0%, HCMV inh 37.5, Sm TGR block 8.91µM* and FBPA Giardia inh -21.0%.
`O=C(Nc1ccccn1)C(=O)Nc1ccccn1` gave RE007 growth inh -17.1%, FMDV inh -9.6%, TbPYK inhibitor -13.8%, HCMV inh -11.8, Sm TGR block 0.8% and FBPA Giardia inh 1.0%.
`CC(=O)Nc1cnn(Cc2ccc(Br)cc2)c1` gave RE007 growth inh -2.0%, FMDV inh -16.6%, TbPYK inhibitor 10.5%, HCMV inh 22.3, Sm TGR block -12.2% and FBPA Giardia inh 5.8%.
`O=C(Nc1ccc(-c2csc(-c3ccccc3)n2)cc1)c1ccccc1` gave RE007 growth inh -16.1%, FMDV inh 0.0%, TbPYK inhibitor 3.3%, HCMV inh -100.7*, Sm TGR block 0.1% and FBPA Giardia inh 2.0%.
For O=[N+]([O-])c1cc(C2Nc3cccc4cccc(c34)N2)ccc1Cl the results were FMDV inh inconclusive, TbPYK inhibitor -8.0%, HCMV inh -18.4, Sm TGR block -25.6% and FBPA Giardia inh -24.0%.
O=C(CSc1nc(=O)n(Cc2ccco2)c2c1CCC2)NCc1ccccc1 was read as FMDV inh 33.3%, TbPYK inhibitor -7.0%, HCMV inh -11.0 and Sm TGR block -8.6%.
O=C(/C=C/c1ccc(OC(F)F)cc1)Nc1cccc(S(=O)(=O)N2CCOCC2)c1 was read as RE007 growth inh 2.2%, FMDV inh inconclusive, TbPYK inhibitor 6.0%, HCMV inh -75.0* and Sm TGR block -20.8%.
Screening Brc1ccc(Cn2c(-c3ccc(Br)o3)nc3ccccc32)o1 returned RE007 growth inh 8.8%, FMDV inh 0.0%, TbPYK inhibitor -0.7%, HCMV inh 27.1, Sm TGR block 22.4µM* and FBPA Giardia inh -28.2%.
